CHX counter: counter-screen for Shiga toxin inhibitors: cycloheximide protein synthesis inhibition; cell reporter, cycloheximide protein synthesis inhibition counterscreen; max response, %; 300,000 compounds, 12% hits; AID 2314; in the data active = max response mostly above about 13%, no sharp cut-off; inactive = mostly below about 14%; note: read at 38.3 µM for the half of the compounds with a filed dose
Shiga toxin inh: inhibitors of Shiga toxin in Vero cells | Vero cells, Shiga toxin protein synthesis inhibition reporter | 290,000 compounds, 9.2% hits | inhibition, % at 38.7 µM; in the data active = inhibition mostly above about 28%, no sharp cut-off; inactive = mostly below about 43%
FBPA Giardia inh: Giardia lamblia aldolase inhibition | A8B2U2 | purified Giardia FBPA | Potency, µM (top dose mostly 59.6 µM), usual class: inhibitors | 290,000 compounds, 0.71% hits; note: nearly all actives have a fitted effect of over 55% in size
Target sequence (A8B2U2 whole entry, looked up): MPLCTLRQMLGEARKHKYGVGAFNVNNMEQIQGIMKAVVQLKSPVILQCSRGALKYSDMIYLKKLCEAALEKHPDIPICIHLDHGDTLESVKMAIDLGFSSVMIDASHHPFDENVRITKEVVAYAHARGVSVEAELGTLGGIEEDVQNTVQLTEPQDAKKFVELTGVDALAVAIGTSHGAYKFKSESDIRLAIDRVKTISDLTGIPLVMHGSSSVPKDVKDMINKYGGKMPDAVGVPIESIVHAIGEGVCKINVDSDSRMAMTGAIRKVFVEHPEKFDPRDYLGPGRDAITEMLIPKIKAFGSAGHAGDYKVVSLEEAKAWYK
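40 nM FBPA preincubated 10 min at RT with compound (up to 57.5 uM final), then substrate plus GAPDH/TPI/NAD/arsenate coupling and diaphorase/resazurin added. Fluorescence read after 20 min at RT, 525/598 nm.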
NS1 function inh: influenza NS1 inhibition; 270,000 compounds, 0.4% hits; Potency, µM (doses to about 46.1 µM); AID 2326; calls by dose curve; note: actives are rising curves; nearly all actives have a fitted effect of over 50% in size
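A cell-based growth assay was used: compounds that relieve NS1-induced slow growth of budding yeast raise OD600. Assay medium was yeast nitrogen base with ammonium sulphate and -URA supplement, pH 6.0, with 2% galactose.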
LmPK inh: inhibitors of Leishmania mexicana pyruvate kinase. Q27686. purified LmPK, Kinase-Glo ATP luminescence, 1 h. Potency, µM (doses to about 57.5 µM), actives largely listed as inhibitors. 290,000 compounds, 0.37% hits. AID 1721
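Pyruvate kinase activity monitored as ATP production (luciferase luminescence). Conditions: 0.1 nM enzyme, 0.5 mM PEP, 0.1 mM ADP, 1 h, RT; normalized against uninhibited and no-enzyme wells.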
Of the large screens only hits and unclear results are named; the others gave an inactive call. In the library only some 14% were active in any assay of this set; here they are far more common. Unless noted, calls come from the whole dose curve; as a rule, active = well fitted curve in the direction sought with a large enough effect; inconclusive = small, poorly fitted or top-dose-only effect, or another doubt; inactive = no such curve, though single readings can be large; an effect the other way counts as inactive or inconclusive.

COc1ccc(N(C(=O)CNC(=O)c2ccco2)C(C(=O)NC2CCCC2)c2ccco2)cc1 (centres undefined)	none
COCCC(=O)N1CCc2c([nH]c3ccccc23)C1C(C)(C)C (centres undefined)	none
C=C[C@]1(C)Cc2occ(C)c2C[C@H]1C(=C)C(=O)O	none (no result: CHX counter, Shiga toxin inh, NS1 function inh, LmPK inh)
CC1(C)CC(=O)C2=C(C1)N(c1cccnc1)C(N)=C(C#N)C2c1cccs1 (centres undefined)	FBPA Giardia inh inconclusive
N#C/C(=C/c1cccs1)c1nc2ccccc2[nH]1	CHX counter 65, Shiga toxin inh 64
CC(/C=C/c1ccccc1F)=N\NC(=O)c1cccc(F)c1	CHX counter 46.2, Shiga toxin inh 64.6 (no result: NS1 function inh)
c1ccc2c(Cn3nnc4ccccc43)cccc2c1	none
CC(=O)c1ccc(NC(=O)Nc2ccc(S(=O)(=O)N3CCCC3)cc2)cc1	none (no result: FBPA Giardia inh)
O=C(O)c1ccc(Nc2cnc3ccccc3n2)cc1	CHX counter 38
O=C(CCC(=O)N1CCSc2ccccc21)NCc1ccccc1	none
CCc1cccc(CC)c1NC(=O)CCCSc1nc2ccccc2s1	none
Clc1ccc(-c2nsc(N3CCOCC3)n2)c(Cl)c1	CHX counter 33.8, Shiga toxin inh 72.0
CCCOc1ccc(-c2nc(N3CCN(CC)CC3)c3ccccc3n2)cc1	none
CCOc1ccc2nc(NS(=O)(=O)c3ccc(NC(C)=O)cc3)sc2c1	none
COc1ccc(NC(=O)c2cccc(OS(=O)(=O)N(C)C)c2)cc1	CHX counter 44, Shiga toxin inh 105
COc1cc(NC(=O)c2cc3sccc3n2C)cc(OC)c1	CHX counter 29.7, Shiga toxin inh 80.6, FBPA Giardia inh inconclusive
CC(=O)N(c1ccccc1)c1nnc(-c2cnc(C)cn2)s1	CHX counter 28.8, Shiga toxin inh 68.3
O=C(Nc1cccnc1)Nc1ccccn1	none
CCCCCC/C=C/c1ccc(C2C3C=CCC(C)C3C(=O)N2Cc2ccccc2)c(F)c1 (centres undefined)	none (no result: NS1 function inh, LmPK inh)
O=C(Nc1cccc2ccccc12)c1ccc(Cn2cc(Cl)cn2)cc1	none
O=C(O)c1ccc(/C=C2\COc3ccccc3C2=O)cc1	CHX counter 22.2
O=C(c1ccc2c(=O)n3c(nc2c1)CCCCC3)N1CCN(c2ccccc2)CC1	none
Cc1ccc(O)c(N=Cc2sc3ccccc3c2Cl)c1	CHX counter 45, Shiga toxin inh 73
O=C(CCC1CCCN(C(=O)c2ccc3c(c2)OCCO3)C1)NCc1ccccc1F (centres undefined)	CHX counter 48.4, Shiga toxin inh 77.1
O=C(CNS(=O)(=O)c1ccccc1)OCC(=O)c1ccc(F)cc1	none
CCN=C(N)CSS(=O)(=O)O	none (no result: CHX counter, Shiga toxin inh, FBPA Giardia inh, LmPK inh)
CCNC(=O)/C(C#N)=C/c1c(N2CCN(c3ccccc3)CC2)nc2ccccn2c1=O	CHX counter 29, Shiga toxin inh 44
COc1cc(C2CC(c3cccs3)=NN2C(=O)CCl)ccc1OC(F)F (centres undefined)	Shiga toxin inh 63
CN1CCC[C@@H]1c1cccnc1.O=C(O)c1ccccc1O.O=C([OH2+])c1ccccc1O.O=C([OH2+])c1ccccc1O.O=C([OH2+])c1ccccc1O.[Mn]	none (no result: CHX counter, Shiga toxin inh, FBPA Giardia inh, LmPK inh)
COC(=O)[C@@H]1O[C@@H](SCCN)[C@@H](O)[C@H](O)[C@H]1O	none (no result: CHX counter, Shiga toxin inh, FBPA Giardia inh, LmPK inh)
COCCCNC(=O)C1CCN(S(=O)(=O)c2ccc3nc4c(c(C(=O)O)c3c2)CCCCC4)CC1	none
CCCCOc1ccc(CN(C)c2ncnc(N)n2)cc1	CHX counter 15, Shiga toxin inh 33
O=C(O)c1cc(N/N=C/c2ccc(OCc3ccccc3)cc2)ccc1Cl	CHX counter 72.4, Shiga toxin inh 149.0 (no result: NS1 function inh)
CCOc1ccccc1NC(=O)Cc1coc2cc(C)ccc12	none
O=C(c1ccc(-c2nc3ccccc3s2)s1)N1CCOCC1	LmPK inh 14µM (no result: NS1 function inh)
O=C(c1cccc(C(F)(F)F)c1)C1CCCN(C(=O)CCCn2cncn2)C1 (centres undefined)	CHX counter 10.5
CC(C)C/C=C1\CCc2c([nH]c3ccccc23)C1=O	CHX counter 45.9, Shiga toxin inh 88.4
CC(=O)N[C@@H](CC(C)C)C(=O)N[C@@H](CCCNC(=N)N)C(=O)N[C@@H](Cc1cnc[nH]1)C(=O)N[C@@H](Cc1ccc(O)cc1)C(=O)N[C@@H](CC(C)C)C(=O)N[C@@H](CC(N)=O)C(=O)N[C@@H](CC(C)C)C(=O)N[C@@H](CC(C)C)C(=O)N[C@H](C(=O)N[C@@H](CCCNC(=N)N)C(=O)N[C@@H](CCC(N)=O)C(=O)N[C@@H](CCCNC(=N)N)C(=O)N[C@@H](Cc1ccc(O)cc1)C(N)=O)[C@@H](C)O	none (no result: NS1 function inh, LmPK inh)
O=c1nc(Nc2ccc(OCc3ccccc3)cc2)sc2ncccc12	none (no result: NS1 function inh)
CN1C(=O)NC(=O)[C@]2(Cc3ccccc3N3CCN(c4ccccc4)CC32)C1=O (some centres undefined)	CHX counter 30.6
O=C(COC(=O)c1ccc2c(c1Cl)C(=O)c1ccccc1C2=O)NC1CC1	CHX counter 31, Shiga toxin inh 39, FBPA Giardia inh inconclusive
COc1cc(OC)cc(C(=O)NC(=S)NNC(=O)Cc2cccs2)c1	none
O=C(CN1CCN(Cc2ccccc2Cl)C1=O)NCc1ccco1	none
Nc1nccnc1C(=O)N/N=C/c1ccco1	CHX counter 63, Shiga toxin inh 93, LmPK inh inconclusive
Cc1ccccc1NC(=O)c1cnc2ccccn2c1=O	CHX counter 79, Shiga toxin inh 86
Cc1csc2ncc(C(=O)NCCC(c3ccccc3)c3ccccc3)c(=O)n12	none
CC12CC[C@@H]3c4ccc(OP(=O)(O)O)cc4CCC3C1CCC2=O (some centres undefined)	none (no result: CHX counter, Shiga toxin inh, FBPA Giardia inh, LmPK inh)
Cc1ccc(NC(=O)c2cccnc2)cc1C	CHX counter 19 (no result: Shiga toxin inh)
Cc1oc(C(=O)O)cc1CSCc1cc(C(=O)O)c(C)o1	CHX counter 12, NS1 function inh inconclusive
CCC(OCC(O)CN1CCCCC1)c1ccccc1 (centres undefined)	none
O=C(CSc1ccccc1)Nc1ccc(-c2nc3ccccc3[nH]2)cc1	none
Cc1cccc(OCCn2cccc2/C=C2/C(=O)NC(=O)N(Cc3ccco3)C2=O)c1	none
Cc1noc(C)c1C(=O)N1CCC2(CC1)CN(c1ncccn1)C2	none (no result: CHX counter, Shiga toxin inh, NS1 function inh, LmPK inh)
O=C(CN1CCN(S(=O)(=O)N2CCCCC2)CC1)Nc1ccc(Br)cc1	none
COc1ccc(NC(=S)c2ccncc2)cc1	none
Cc1ccc(S(=O)(=O)N=Nc2c(O)[nH]c3cc(O)c(C(=O)O)cc23)cc1	none (no result: CHX counter, Shiga toxin inh, FBPA Giardia inh, LmPK inh)
C/C(=N/NC(=O)c1ccc(C)s1)c1cccnc1	CHX counter 34, Shiga toxin inh 71
CCc1nc2oc3ccccc3c(=O)c2cc1C(=O)OC	CHX counter 24, Shiga toxin inh 51
C/C=C/C(=O)Nc1cccc(C2=NOC3(C2)C[C@@H](C(N)=O)N(C(=O)/C(C)=C/C)C3)c1 (some centres undefined)	none
COc1ccc(CCN(C)C(=O)Cc2ccc(-c3ccccc3)cc2)cc1OC	CHX counter 22
O=c1c2ccccc2nc(COc2ccccc2)n1/N=C/c1ccc(O)cc1O	CHX counter 16, Shiga toxin inh 94
C/C(=N/NS(=O)(=O)c1ccc(C)cc1C)c1c[nH]c2ccccc12	none
Cc1cc(NCc2ccccn2)n2ncc(-c3ccc(Cl)cc3)c2n1	CHX counter 29.4, Shiga toxin inh 47.5
C[n+]1nc(Nc2cccc(F)c2)sc1-c1ccc(C(=O)O)cc1	none
O=C1CC(c2ccc(F)cc2)CC2=C1C(c1ccc([N+](=O)[O-])o1)Nc1ccccc1N2 (centres undefined)	CHX counter 11.8
COCCN(C(=O)CCC(=O)Nc1ccccn1)C(C(=O)NCCC(C)C)c1ccc(F)cc1 (centres undefined)	none
CC1(C)Cc2nc3sc(C(=O)NCCO)c(N)c3cc2CO1	CHX counter 19.5, Shiga toxin inh 51.3
O=C1N/C(=C\c2ccccc2)c2ccccc21	CHX counter 27, Shiga toxin inh 57

Source: PubChem BioAssay
